{
  "source": "the supplement of paper PMC10477191",
  "note": "± gives the standard deviation of the averaged measurements.",
  "data": [
    {"system": "Drosophila virilis antennal basiconic sensillum AB3", "assay": "odor-evoked OSN spike response (post minus pre-stimulus); higher = stronger neuronal excitation", "conditions": "odor dilution: 10^-4", "procedure": "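Single sensillum recordings from antennal basiconic sensilla of D. virilis. A 500 ms pulse of odorant (10^-4 in mineral oil or DMSO) was delivered; the response is the change in spike frequency between the 1 s pre- and post-stimulus windows (spikes/s).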", "units": {"odor-evoked OSN spike response": "spikes/s"}, "values": [
      {"smiles": "CC(C)=O", "note": "[acetone]", "odor-evoked OSN spike response": "92.2 ± 20"}
    ]}
  ]
}
